A selection: hits, their analogues and other compounds. The true share with any hit is near 2.1%.
aSyn rescue – qHTS of alpha-syn Inhibitors | 370,000 tested, 0.14% active | Potency, µM (titrated, usually from 46.1 µM), usual class: activators | AID 652106, 2013 | Yeast expressing alpha-synuclein, growth rescue, BacTiter-Glo, 24 h; also: nearly all actives have a fitted effect of over 65% in size
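Readout is rescue of growth in alpha-synuclein-expressing yeast, so inhibitors of toxicity appear as activators. Growth after 24 hr at 30 deg C in galactose medium is quantified by luminescence.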
FUS suppressor – qHTS for Suppressors of FUS Proteinopathy: Primary screen using FUS-linked yeast assay | S. cerevisiae FUS-expressing, growth rescue, OD600, 24 h | Potency, µM (top dose mostly 76.6 µM), actives largely listed as activators | 390,000 tested, 0.24% active | AID 1347120, 2019; also: nearly all actives have a fitted effect of over 55% in size
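Quantitative HTS measuring growth restoration of FUS-toxic yeast. Galactose-induced cells (OD 0.005) were exposed 24hr at 30C to compounds at several concentrations, then absorbance at 600 nm was recorded.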
Abeta rescue – qHTS for compounds that reverse cellular toxicity of Amyloid beta (A-beta) peptide in yeast: Primary Screen; yeast expressing A-beta42, growth rescue, OD600, 48 h; response scale: 0% DMSO, 100% iron-clioquinol control; Potency, µM (titrated, usually from 46.1 µM), most hits filed as activators; 410,000 tested, 0.063% active; also: nearly all actives have a fitted effect of over 55% in size
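Yeast growth medium received pinned compounds, then yeast cells expressing toxic A-beta were added; plates incubated at 30 C for 48 hr. Growth read as absorbance at 600 nm, normalized to DMSO and equimolar FeCl3 plus clioquinol controls.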
TDP43 rescue – qHTS of TDP-43 Inhibitors | 410,000 tested, 1.8% active | TDP-43 expressing yeast growth rescue, BacTiter-Glo, 24 h | AID 652104, 2013 | Potency, µM (doses to about 46.1 µM), most hits filed as activators; also: nearly all actives have a fitted effect of over 50% in size
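Galactose-induced TDP-43 yeast, OD600=0.02, compound pinned; 24 hr, 30 deg C; BacTiter-Glo luminescence for growth. Inhibitors of TDP-43 toxicity read as activators.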
Numbers stand for hits; – = inactive; ? = inconclusive; · = no result shown; [ ] = remark or other dose. Calls follow the shape of the dose curve; as a rule, active = well fitted curve in the direction sought with a large enough effect; inconclusive = small, poorly fitted or top-dose-only effect, or another doubt; inactive = no such curve, though single readings can be large; an effect the other way counts as inactive or inconclusive.

SMILES | aSyn rescue | FUS suppressor | Abeta rescue | TDP43 rescue
O=C(CSc1nc2ccccc2c2c1CCCC2)N1CCOCC1 | ? | – | – | 10µM
Cc1nc(-c2ccc(F)cc2)c(CC(=O)N2CCN(S(=O)(=O)c3ccccc3Br)CC2)s1 | – | · | – | –
CCOC(=O)c1ccc(S(=O)(=O)N2CCN(c3nc(-c4cccs4)nc4ccccc34)CC2)cc1 | – | · | · | ·
O=C(N/N=C\C=C\c1ccco1)c1cc(-c2ccc3ccccc3c2)n[nH]1 | 18µM | ? | – | –
COc1ccc(Cl)cc1NC(=O)COC(=O)C1CC1 | – | – | ? | –
COCCNC(=S)N/N=C(\C)c1ccc2cc(OC)ccc2c1 | – | – | – | –
CCCN(CC1CC1)c1nc(C)nc2c1nnn2Cc1ccccc1 | · | – | · | ·
O=C(CSc1nncs1)NCc1ccc2c(c1)OCO2 | – | – | – | 13µM
Cc1cc(Nc2ncc(Cl)cc2Cl)n(-c2ccccn2)n1 | – | – | – | –
O=C(Nc1cc(Cl)cc(Cl)c1)c1ccc(F)c(S(=O)(=O)NCc2ccccc2Cl)c1 | · | – | – | –
Cc1nc(SC2CC(=O)N(c3ccccc3)C2=O)n[nH]1 (stereo unspecified) | – | – | – | 4.5µM
CN(Cc1ccccc1)S(=O)(=O)c1cccc(C(=O)OCc2cccc(C(F)(F)F)c2)c1 | · | – | · | ·
Nc1cc2c(cc1C(=O)c1cccc(Br)c1)OCCO2 | – | – | – | 14.1µM
CCCN(CCC)c1cc(C)nc2nc(-c3ccc(C(C)(C)C)cc3)nn12 | · | – | – | –
CC(=O)NCc1ccc(C(=O)CCl)cc1 | – | – | – | –[9.22 µM]
CCN(C)c1ccc(/C=C/c2ccnc3ccccc23)cc1 | – | · | · | ·
c1ccc2c(c1)OCCc1c-2[nH]c2ccccc12 | – | – | – | 13µM
CCCCNC(=O)C1CCCN1C(=O)Nc1ccc2c(c1)OCO2 (stereo unspecified) | · | – | · | ·
CNCc1nc(-c2ccc[nH]2)c2cc(Cl)ccc2n1 | – | · | · | ·
Cc1ccc(S(=O)(=O)N2CCCC2C(=O)N2CCN(c3ccccc3)CC2)cc1 (stereo unspecified) | · | – | · | ·
COc1ccc([N+](=O)[O-])cc1NCc1cccc([N+](=O)[O-])c1 | – | – | – | 11µM
COC[C@H]1CCCN1c1cccc2c1S(=O)(=O)N(C1CC1)CCCO2 | · | – | · | ·
COc1cccc(/C(C)=N/NS(=O)(=O)c2ccc(Cl)cc2)c1 | – | – | – | –
Cn1c(=O)c2nc(-c3ccccc3)oc2c2ccccc21 | ? | – | – | 10µM
CC(=O)c1c(C)oc2c1C(=O)c1ccccc1C2=O | – | · | – | 5.01µM
SMILES | aSyn rescue | FUS suppressor | Abeta rescue | TDP43 rescue
O=C1C[C@@H](C(=O)Nc2ccc(Cl)cc2)[C@@H](c2ccccc2)O1 | · | – | · | ·
COc1ccc(C(=O)NC(=S)NNC(=O)c2c(-c3ccccc3)noc2C)cc1OC | ? | – | 11µM | –[1.82 µM]
O=C(C1CCN(S(=O)(=O)Cc2ccccc2)CC1)N1CCN(c2ccccc2)CC1 | · | – | – | –
CC(C)(C)OC(=O)N1CCCN(C(c2cc3ccccc3o2)c2nnnn2C(C)(C)C)CC1 (stereo unspecified) | – | 15.8µM | – | ?
O=C1C=C(c2ccccc2C(F)(F)F)C[C@@H](c2ccc3c(c2)OCO3)C1 | – | – | – | 17.8µM
COc1ccc(CNC(=O)c2ccc3c(c2)N=C(C)c2c(C)ccc(C)c2S3)cc1 | – | ? | – | 12.6µM
COc1ccc(C)cc1NC(=O)CSCc1ccccc1C | – | – | – | 13µM
CC(CNC(=O)CCCn1c(=O)c2cccn2c2ccc(F)cc21)c1ccccc1 (stereo unspecified) | · | ? | – | 25µM
CCOC(=O)c1[nH]c(C)c(C(=O)N2CCc3c([nH]c4ccccc34)C2c2ccccn2)c1C (stereo unspecified) | – | – | – | –
C#CCOc1ccc(/C=C2/C(=O)ON=C2C)cc1Cl | – | – | – | ?
Cc1cccc(/C(N)=N/OC(=O)c2ccco2)c1 | – | – | – | 22.4µM
CCCN(CCC)C(=O)CSc1c2c(nc3ccc(Cl)cc13)CCCC2 | · | – | – | 20µM
COC(=O)c1ccc(NC(=S)NC(=O)C2CCC2)cc1 | – | – | 8.9µM | ?
CCc1ccc(-c2nc3ccc(Br)cc3c(C(=O)O)c2C)s1 | – | – | – | 35µM
COc1ccc(N(C(=O)c2ccncc2)S(=O)(=O)c2ccc(Cl)cc2)cc1 | 10µM | – | – | 0.891µM
CCc1ccc(NC(=O)Cn2c(=O)c3cccn3c3ccccc32)cc1 | – | – | – | –
Cc1ccc(C2CC(c3cccs3)=NN2C(=O)CCl)cc1 (stereo unspecified) | – | – | – | 13µM
COc1ccccc1N1CCN(C(=O)Cc2ccc(Cl)cc2)CC1 | – | – | – | –
Nc1ccc2oc(=O)c3ccccc3c2c1 | – | · | – | 12.6µM
O=C(C1CCCCC1)N1C[C@@H](n2cc(-c3ccc(F)cc3)nn2)[C@H](O)C[C@@H]1c1ccc(Cl)cc1 | – | – | – | 22µM
C[n+]1ccc(/C=C/c2ccc(C=S)cc2)c2ccccc21 | – | · | · | ·
CC(C)(C)C(=O)OC12CCCN(C1)/C(=C/c1ccc(Cl)cc1)C2 (stereo unspecified) | · | – | · | ·
O=c1[nH]c2cc3c(cc2cc1C(c1nnnn1Cc1ccccc1)N1CCCCCC1)OCCO3 (stereo unspecified) | – | – | – | –
COc1ccc2[nH]c3c(=O)n(CCCCC(=O)N4CCCC4)c(=S)[nH]c3c2c1 | – | 39.8µM | – | –
COc1ccc(OCc2ccc(C(=O)O)cc2)cc1 | – | – | – | 14µM
SMILES | aSyn rescue | FUS suppressor | Abeta rescue | TDP43 rescue
COc1ccc(N2C(=O)CC(Sc3nnc(-c4ccccc4)o3)C2=O)cc1 (stereo unspecified) | · | – | – | 11µM
C[C@H]1[C@@H](OC(=O)NCc2ccco2)CC[C@@]23CCCN2C(=O)CCC[C@@H]13 | · | – | · | ·
Cc1cc(O)c2c(C)c(CC(=O)N3CCN(C(=O)C4COc5ccccc5O4)CC3)c(=O)oc2c1 (stereo unspecified) | – | 28.2µM | – | –
COc1ccc(/C=C2\CCc3ccccc3C2=O)cc1O | – | – | – | 14µM
CCC(=O)N(CC)c1nc(-c2ccc(OC)cc2)cs1 | – | – | – | 5µM
COC(=O)c1ccc2nc(-c3ccc(F)cc3)c(Cc3cccc(F)c3)n2c1 | – | – | – | –
Cc1ccc(NC(=S)NC(=O)C2CC2)cc1Cl | – | – | ? | 32µM
Cc1cccc(OCCC(=O)NO)c1 | – | · | · | ·
Fc1cc(F)c(CSc2nnc(-c3cccnc3)n2Cc2ccccc2)cc1F | · | – | · | ·
CCc1ccccc1Nc1nc2ccccc2n2cnnc12 | · | – | – | 12.6µM
C[C@@H]1CN([C@H](C)CO)C(=O)c2c(c3ccccc3n2C)-c2ccccc2CO[C@@H]1CN(C)C(=O)Nc1ccccc1C(F)(F)F | – | – | – | 20µM
Cc1ccccc1CN1CCCCC(NC(=O)c2cc(-c3ccccc3)no2)C1=O (stereo unspecified) | · | – | · | ·

From PubChem BioAssay
